In PubChem BioAssay (Tox21):
Records with an inconclusive call do not appear. Where a call stands in place of a potency, no number is given. Active and inactive are the calls of the source. Calls follow the shape of the dose curve; as a rule, active = well fitted cell-killing curve with a large enough effect in the repeat runs; inconclusive = weak or mixed curves, or effect the other way; inactive = flat fitted curve, though single readings scatter.

Experiment: qHTS assay to identify small molecule agonists of the estrogen receptor beta (ER-beta) signaling pathway - cell viability counter screen (AID 1259380); also: nearly all actives have a fitted effect of over 30% in size
Details: ER-beta-bla HEK293T viability, CellTiter-Glo luminescence, 16 h; series mostly up to 92.4 µM
Excerpt: National Center for Advancing Translational Sciences [NCATS]
NIH Chemical Genomics Center [NCGC]
U.S. Environmental Protection Agency [EPA]
National Institutes of Environmental Health Sciences [NIEHS]
National Toxicology Program [NTP]
U.S. Food and Drug Administration [FDA]
Estrogen receptor (ER), a nuclear hormone receptor, plays an important role in development, metabolic homeostasis and reproduction. Two subtypes of ER, ER-alpha and ER-beta, have similar expression patterns with some uniqueness in both types. Endocrine disrupting chemicals (EDCs) and their interactions with steroid hormone receptors like ER causes disruption of normal endocrine function. To identify the compounds that activate ER signaling, an ER beta-UAS-bla GripTite cell line (Life Technologies, Madison, WI, USA) containing a beta-lactamase reporter gene under the control of an UAS response element was used to screen Tox21 10K compound library. The cytotoxicity of the Tox21 compound library against the ER-beta-bla cell line was tested in parallel by measuring the cell viability using CellTiter-Glo assay in the same wells.
Tox21 Assay Protocol Summary:
ER-beta-UAS-bla HEK293T cells were dispensed at 2,000 cells/5 uL of assay medium containing 2% charcoal stripped FBS per well into black wall/clear-bottom 1536-well plates using a Multidrop Combi (ThermoFisher Scientific, Waltham, MA) dispenser. After the assay plates were incubated at a 37C and 5% CO2 for 6 hr, 23 nL of compounds dissolved in DMSO, positive controls or DMSO only was transferred to the assay plate by a Pintool station (Kalypsys, San Diego, CA). The plates were incubated at 37C and 5% CO2 for 16 hr. Then 1 uL of LiveBLAzerTM B/G FRET substrate was added using a BioRAPTR FRD (Flying Reagent Dispenser, Aurora Discovery, San Diego, CA) and then the plates were incubated at room temperature for 2 hours, and fluorescence intensity was measured by an Envision plate reader (PerkinElmer, Shelton, CT). For cell viability readout that measures cytotoxicity, 4 uL/well of CellTiter-Glo reagent was added into the assay plates using a FRD. After 30 min incubation at room temperature, the luminescence intensity in the plates was measured using a ViewLux (PerkinElmer) plate reader.
Potency is read from the fitted curve at half-maximal effect.

Question: Which activity change, negative = cytotoxicity does the source give for `Brc1c2ccccc2c(Br)c2ccccc12` here?
Answer: 1.65% [at 8.39 µM] (inactive)

Question: For `CO[C@@H]1[C@H](OC(=O)/C=C/C=C/C=C/C=C/C(=O)O)CC[C@]2(CO2)[C@H]1[C@@]1(C)O[C@@H]1CC=C(C)C`, which Potency is on record?
Answer: inactive

Question: With `CC(C)OC(=O)C(C)N(C(=O)c1ccccc1)c1ccc(F)c(Cl)c1` (stereo not given) as the compound, how does the Potency read?
Answer: inactive

Question: For `CCC(C)(C)CC`, which Potency is on record?
Answer: inactive

Question: Which Potency does the source give for `O[C@@H](COc1cccc2ncccc12)CN1CCN(C2c3ccccc3[C@@H]3[C@H](c4ccccc42)C3(F)F)CC1` (stereo not given in full) here?
Answer: 26.6 µM (active)

Question: Which Potency does the source give for `CC(=O)NO` here?
Answer: inactive

Question: With `C=C1[C@H]2CC[C@@H]3[C@H]2C(C)(C)CCC[C@]13C` as the compound, how does the Potency read?
Answer: inactive

Question: For `O=C(O)C(S)C(S)C(=O)O` (stereo not given), which Potency is on record?
Answer: inactive

Question: Which Potency does the source give for `OC(C#CCN1CCCC1)(c1ccccc1)c1ccccc1` here?
Answer: inactive

Question: For `CN(C)CCOC(c1ccccc1)c1ccc(Br)cc1` (stereo not given), which Potency is on record?
Answer: 23.7 µM (active)

Question: With `Nc1cccc([N+](=O)[O-])c1` as the compound, how does the Potency read?
Answer: inactive

Question: With `C/C(=C(\CCOP(=O)(O)O)SC(=O)c1ccccc1)N(C=O)Cc1cnc(C)nc1N` as the compound, how does the activity change, negative = cytotoxicity read?
Answer: 7.29% [at 8.39 µM] (inactive)

Question: For `CNC(=O)CN(CCN(CCN(CC(=O)[O-])CC(=O)NC)CC(=O)[O-])CC(=O)[O-].O.[Gd+3]`, which Potency is on record?
Answer: inactive

Question: With `CN(C)c1ccc(/C=C/c2ccc([N+](=O)[O-])cc2)cc1` as the compound, how does the activity change, negative = cytotoxicity read?
Answer: -2.6% [at 8.39 µM] (inactive)

Question: With `CCC(C)O` (stereo not given) as the compound, how does the Potency read?
Answer: inactive

Question: For `Cc1cccc(Nc2ccccc2)c1`, which Potency is on record?
Answer: inactive

Question: For `O=S(=O)(Oc1ccc(Cl)cc1)c1ccccc1`, which Potency is on record?
Answer: inactive

Question: For `COc1cc2nc(Cl)nc(N)c2cc1OC`, which Potency is on record?
Answer: inactive

Question: For `CCCCCCCCCCCCCCCCCCOS(=O)(=O)O`, which Potency is on record?
Answer: 48.6 µM (active)

Question: With `ClCCOCCOCCCl` as the compound, how does the Potency read?
Answer: inactive

Question: For `O=C(O)c1ccccc1Cl`, which Potency is on record?
Answer: inactive

Question: Which Potency does the source give for `CNCCCN1c2ccccc2CCc2ccccc21` here?
Answer: 23.7 µM (active)

Question: With `CC1(c2ccccc2)OC(C(=O)O)=CC1=O` (stereo not given) as the compound, how does the Potency read?
Answer: inactive

Question: For `CCCCCCCCCCCCN1CCCCCC1=O`, which Potency is on record?
Answer: 30.6 µM (active)

Question: With `O=C(O)CNCC(=O)O` as the compound, how does the activity change, negative = cytotoxicity read?
Answer: 12.4% [at 8.39 µM] (inactive)

Question: For `NC(=O)C(c1ccccc1)(c1ccccc1)[C@@H]1CCN(CCc2ccc3c(c2)CCO3)C1`, which Potency is on record?
Answer: inactive

Question: Which Potency does the source give for `COc1ccnc(CS(=O)c2nc3ccc(OC(F)F)cc3[nH]2)c1OC` (stereo not given) here?
Answer: inactive

Question: For `O=C(O)CC(=O)C(=O)O`, which Potency is on record?
Answer: inactive

Question: For `CC(=O)[O][Al]`, which Potency is on record?
Answer: inactive

Question: For `COS(=O)(=O)C(F)(F)F`, which Potency is on record?
Answer: inactive

Question: Which Potency does the source give for `CCN(CC)CCNC(=O)c1cc(Br)c(N)cc1OC` here?
Answer: inactive

Question: Which Potency does the source give for `CN(C)CCCN1c2ccccc2Sc2ccccc21` here?
Answer: 21.1 µM (active)

Question: Which Potency does the source give for `Cc1nn(C)c(Oc2ccccc2)c1/C=N/OCc1ccc(C(=O)OC(C)(C)C)cc1` here?
Answer: inactive

Question: With `Cc1ccc(N=Nc2c(O)c(C(=O)O)cc3ccccc23)c(S(=O)(=O)O)c1` as the compound, how does the Potency read?
Answer: inactive

Question: Which activity change, negative = cytotoxicity does the source give for `NC(N)=NCCC[C@H](N)C(=O)O` here?
Answer: 6.72% [at 8.39 µM] (inactive)

Question: Which Potency does the source give for `CCCCCCCCO[C@@H]1O[C@H](CO)[C@@H](O)[C@H](O)[C@H]1O` here?
Answer: inactive

Question: With `CCCCC1=NC2(CCCC2)C(=O)N1Cc1ccc(-c2ccccc2-c2nn[nH]n2)cc1` as the compound, how does the Potency read?
Answer: inactive

Question: Which Potency does the source give for `Nc1cc(C(=O)O)c(O)c(S(=O)(=O)O)c1` here?
Answer: inactive

Question: With `CCOC(=O)C1=C[C@]2(CC)CCCN3CCc4c(n1c1ccccc41)[C@@H]32` as the compound, how does the Potency read?
Answer: 26.6 µM (active)

Question: Which Potency does the source give for `O=P(O)(OCc1ccccc1)OCc1ccccc1` here?
Answer: inactive
